hcDAF-12 act = activates DAF-12 receptor from parasite H. contortus. activation, % at 6.8 µM. HEK293 hcDAF-12 lit1-tk-luc reporter, luminescence; 0% DMSO, 100% Δ7-dafachronic acid. 370,000 compounds, 1.4% hits;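 active = activation above the mean of all tested compounds plus 3 SD, cut at about 5.5% in these data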;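 note: 100% = response to 3 µM Δ7-dafachronic acid high control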
hgDAF-12 ag = hgDAF-12 agonism, primary luciferase screen | AID 687014 | 370,000 compounds, 1.8% hits | activation, % at 6.8 µM | HEK293 GAL4-hgDAF12 UAS-luciferase reporter, agonist luminescence; normalized to butyrate control;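 active = activation above a cutoff set at the mean of all screened compounds plus 3 SD, cut at about 10% in these data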;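 note: 0% = DMSO wells and 100% = sodium butyrate wells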
DAX1 inh-1 = inhibits human nuclear receptor DAX1; inhibition, % at 6.75 µM; AID 504766; 340,000 compounds, 0.99% hits; HEK293 Gal4-DAX1 luciferase reporter, luminescence; P51843;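 active = inhibition above the mean over all tested compounds plus 3 SD, cut at about 4.2% in these data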;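 note: 0% = DAX1-transfected cells with DMSO and 100% = empty-vector control cells with DMSO; inhibition shows as a rise in luminescence from relieved DAX1 repression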
Target sequence (P51843 207-470 limits assumed): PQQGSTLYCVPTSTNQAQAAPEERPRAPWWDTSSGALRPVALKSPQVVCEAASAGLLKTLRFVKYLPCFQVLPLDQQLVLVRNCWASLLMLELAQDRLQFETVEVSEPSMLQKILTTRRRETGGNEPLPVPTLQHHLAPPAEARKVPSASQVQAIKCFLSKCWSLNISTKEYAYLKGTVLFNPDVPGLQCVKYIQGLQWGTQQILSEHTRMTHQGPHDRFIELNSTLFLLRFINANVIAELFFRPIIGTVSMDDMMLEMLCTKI
ssDAF-12 act = S. stercoralis DAF-12 activation, primary screen; HEK293 ssDAF-12/GRIP1 lit1-tk-luc reporter, luminescence; % of 3 µM dafachronic acid response; activation, % at 6.8 µM; 370,000 compounds, 1% hits;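 active = activation above the mean over all tested compounds plus 3 SD, cut at about 0.9% in these data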;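 note: 0% = DMSO-only wells and 100% = 3 µM delta7-dafachronic acid wells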
DAX1 inh-2 = DAX1 (NR0B1) inhibition, primary screen; HEK293T StAR-luciferase reporter, SF-1/DAX-1 repression relief; inhibition, % at 6.8 µM; 370,000 compounds, 1.1% hits;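 active = inhibition above the mean over all tested compounds plus 3 SD, cut at about 3.6% in these data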;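 note: 0% = DAX-1 cells with DMSO and 100% = cells lacking DAX-1 with DMSO; higher inhibition means more luminescence from relief of DAX-1 repression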
The depositor's hits bear a star; / = no result shown. Compounds with a hit are over-represented: about 4.1% of the library has one in this group of screens.

SMILES	hcDAF-12 act	hgDAF-12 ag	DAX1 inh-1	ssDAF-12 act	DAX1 inh-2
Cc1cc2cc(OCC(=O)O)ccc2n1C	-1.3	-0.7	-0.9	-1.1	-0.1
Cc1csc(NS(=O)(=O)c2cccc([N+](=O)[O-])c2)n1	-0.4	-2.0	6.1*	-0.8	0.6
Cc1cc(C)c2cc(C(=O)N3CCC(N4CCCCC4)CC3)[nH]c2c1	-0.3	2.2	0.7	-0.7	4.3*
Nc1[nH]c(C(=O)c2ccccc2)c(-c2cc(F)ccc2Br)c1C(=O)NCCc1c[nH]c2ccccc12	-1.4	1.6	/	-0.6	0.0
Nc1ccc2ccccc2c1N=Nc1ccccc1	4.3	3.8	0.7	1.3*	1.0
Cc1ccc(Cl)cc1NC(=O)CCC(=O)Nc1cc(Cl)ccc1C	-1.9	-1.9	-0.4	-0.8	0.5
O=S(=O)(NCCCc1ccccc1)c1ccc(F)c(F)c1	-2.1	0.6	4.8*	-1.1	0.0
COc1ccccc1-c1nc(COc2ccc(Cl)cc2Cl)no1	1.9	5.5	4.6*	-0.3	1.1
Cc1ccc(NC(=O)N/C=C/c2ccccc2)cc1	2.0	9.4	1.4	-0.6	2.0
CC(=O)Nc1ccc(O)cc1	-2.3	0.3	5.8*	-1.5	0.6
CCN1C(=O)C(CC(=O)Nc2ccc(OC)cc2)N(Cc2cccnc2)C1=S (stereo not given)	-1.9	-0.5	-0.5	2.7*	-0.5
CC(C)c1ccc(NC(=O)C2=NNC(=O)CC2)cc1	3.3	7.3	5.3*	-0.9	2.2
O=C(c1cc2ccccc2o1)N1CCN(Cc2nc3ccccc3s2)CC1	6.2*	4.8	0.6	0.7	0.4
Cc1ccccc1-c1cc2nc(-c3ccc([N+](=O)[O-])cc3)cc(=O)n2[nH]1	1.1	-1.4	-0.6	-1.0	-0.5
Cc1ccccc1NC(=O)C1CCCN1S(=O)(=O)c1cccnc1 (stereo not given)	1.4	2.8	/	-2.2	0.6
CCOC(=O)c1sc(NC(=O)c2cc(-c3cccc(O)c3)on2)c(C(=O)OCC)c1C	-0.2	-3.8	0.3	-1.7	0.6
C=C1[C@@H](CCO)N(S(=O)C(C)(C)C)C[C@@H]1C (stereo not given in full)	-1.1	-0.3	/	0.3	0.5
CC(=O)Nc1nc(-c2ccc3c(c2)OCO3)cs1	3.2	12.2*	0.9	-0.5	2.0
Cc1ccc(Cc2c(-c3ccc(C)cc3)nc3ccc(Cl)cn23)cc1	2.1	7.4	2.1	-0.2	3.8*
Cc1cccc(N2CCN(C(=O)CN3C(=O)C4CC=CCC4C3=O)CC2)c1C (stereo not given)	1.6	10.6*	1.2	0.4	1.5
COc1cc2c(cc1NC(=O)C(C)OC(=O)c1ccc(S(=O)(=O)Nc3ccccc3Cl)cc1)oc1ccccc12 (stereo not given)	5.8*	0.8	1.0	0.7	-0.6
CC(=O)N1CCN(c2ccc(NCc3ccc(F)cc3)cc2)CC1	-1.2	-2.0	3.4	-1.7	-1.7
O=C(Nc1c(-c2ccc(C(F)(F)F)cc2)nc2ncccn12)c1ccccc1	2.6	2.4	/	-0.9	-0.7
COc1ccc(-c2nnc(-c3cccs3)o2)cc1OC	1.0	12.0*	1.1	0.0	2.6
Cc1nn(-c2ccccc2)c(Cl)c1/C=N/NC(=O)c1ccco1	1.2	11.7*	2.0	-1.2	1.9
Cc1ccc(N(CC(=O)Nc2ccc(-c3nc4ccc(C)cc4s3)cc2)S(C)(=O)=O)cc1	4.0	11.8*	0.7	0.9*	4.4*
C[C@H](O)[C@@H]1CN2CCc3c([nH]c4c(-c5ccccc5)cccc34)[C@@H]2C[C@@H]1N(C)C(=O)c1ccco1	-3.2	-2.9	/	-0.7	-0.8
CCO[C@@H]1OC(C(=O)O)=C[C@H](C2CCCCC2)[C@H]1CCCO	-1.2	2.6	1.8	-0.9	0.3
COc1ccc(C2=Cc3ccc(OC(C)=O)cc3OC2)cc1	0.9	7.3	5.5*	-0.2	2.3
COc1ccc(-c2nnc(SCC(=O)Nc3cccc4ccccc34)n2Cc2ccco2)cc1	0.3	1.9	/	-0.1	-1.9

High-throughput results as filed in PubChem BioAssay.
